Screening results (PubChem BioAssay)
TDP1 cell noCPT – qHTS for Inhibitors of human tyrosyl-DNA phosphodiesterase 1 (TDP1): qHTS in cells in absence of CPT | DT40 Tdp1-/- hTDP1 cells, no CPT, ATP luminescence, 48 h | Potency, µM (top dose mostly 46.2 µM), inactives show top-dose activity change, negative = growth inhibition, actives largely listed as inhibitors | 15% of 420,000 active | AID 686978, 2013; note: potency is the fitted concentration of half-maximal effect; % is set by controls: 0 for no effect and ±100 for the full control effect; nearly all actives have a fitted effect of over 55% in size
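Growth of hTDP1-complemented DT40 Tdp1-knockout cells is measured by ATP luminescence after at least 48 hr compound exposure at 37 °C, with DMSO substituting for the 20 nM CPT used in the parallel screen.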
DT40 TDP1 CPT – DT40-hTDP1 cell growth loss with CPT | Potency, µM (top dose mostly 46.2 µM), for the others: at the top dose activity change, negative = growth inhibition, most hits filed as inhibitors | 12% of 420,000 active | AID 686979 | chicken DT40 Tdp1-/-;hTDP1 cells + 20 nM CPT, ATP luminescence, 48 h; note: potency is the fitted concentration of half-maximal effect; % is set by controls: 0 for no effect and ±100 for the full control effect; nearly all actives have a fitted effect of over 55% in size
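Chicken DT40 Tdp1-/- cells complemented with human TDP1, 400 cells/well, exposed to compounds plus 20 nM camptothecin for at least 48 h at 37 C; viability read as ATP content by CellTiter-Glo luminescence.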
IL-1B inflam inh – blocks inflammasome-driven IL-1 beta release. THP-1 LPS/ATP IL-1B secretion, AlphaLISA, 16 h; hits give low values. 4.7% of 360,000 active. activity change, % at 57.5 µM; in the data active = activity change below about -50%; inconclusive = mostly about -30% to -49%; note: % is set by controls: 0 for no effect and ±100 for the full control effect
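THP-1 cells pretreated 1 hr with compounds (up to 57.5 uM final), then stimulated with LPS (250 ng/mL final) plus ATP (1.25 mM final); secreted IL-1B measured by AlphaLISA after 16 hr, decreased signal indicating inhibition.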
Chronic BCR inh – chronic active BCR signaling inhibition; ABC-DLBCL IkBa-CBG/CBR reporter, luminescence ratio, 4 h; Potency, µM (titrated, usually from 46.1 µM), without a hit: top-dose activity change, negative = inhibition, actives largely listed as inhibitors; 0.05% of 340,000 active; AID 493014; active = well fitted inhibition curve with a large enough effect in the signal ratio, with a control signal flat, not every such curve was filed as active; inconclusive = small, poorly fitted or top-dose-only effect, or effect the other way, or a change in a side signal; the % refers to the signal ratio;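 note: potency is the fitted concentration of half-maximal effect; plate controls were basal doxycycline-induced cells for no effect and cells given 10 µM MG132 for full effect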
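Concentration-response series (up to 46 uM) were applied to TMD8 dual-reporter cells for 4 h at 37C with doxycycline. Green/red ratio, after filter-overlap correction, defined %Activity; red signal alone was normalised to basal cells and zero luminescence.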
SW480 rereplic – induces DNA re-replication in SW480 colon adenocarcinoma cells. Potency, µM (series often up to 46.1 µM), for the others: at the highest dose re-replication activation, most hits filed as activators. 1.8% of 340,000 active. SW480 DNA re-replication, Hoechst DNA content imaging, 48 h. AID 624297; note: potency is the fitted concentration of half-maximal effect; % of control where 0% means no effect; nearly all actives have a fitted effect of over 55% in size
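SW480 cells exposed to compounds for 48 hr at 37 C, 5% CO2, then Hoechst-stained 40 min. Nuclear DNA content imaged by fluorescence scanning (405 nm excitation, 500-530 nm emission); re-replication scored as increased high-intensity nuclei.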
MCF10A rerep – inducers of DNA re-replication in MCF 10A breast cells. 2.9% of 350,000 active. MCF 10A DNA re-replication, Hoechst nuclear intensity, 48 h. Potency, µM (series often up to 46.1 µM), without a hit: at the highest dose activity, positive = re-replication, usual class: activators; note: potency is the fitted concentration of half-maximal effect; % of control where 0% means no effect; nearly all actives have a fitted effect of over 50% in size
Starred values were filed as active, the others as inactive; ? = inconclusive; nt = no result given; [ ] = another dose, or the depositor's remark. Only some compounds are listed: those with a hit (about 19% of all), similar ones and a draw of the others. Unless noted, calls come from the whole dose curve; as a rule, active = well fitted curve in the direction sought with a large enough effect; inconclusive = small, poorly fitted or top-dose-only effect, or another doubt; inactive = no such curve, though single readings can be large; an effect the other way counts as inactive or inconclusive.

SMILES	TDP1 cell noCPT	DT40 TDP1 CPT	IL-1B inflam inh	Chronic BCR inh	SW480 rereplic	MCF10A rerep
O=C(COC(=O)COc1cccc(Br)c1)Nc1ccc(F)cc1F	11%	-8%	3	0%	-10%	-3%
CC(=O)Nc1ccc(N=Nc2ccccc2)cc1[N+](=O)[O-]	-21%	4%	-1	nt	21%	0%
O=c1[nH]c(=O)n(C2CCCO2)cc1F (stereo not drawn)	1%	1%	2	3%	-2%	-3%
COCOCCn1cc(CN2CCS(=O)(=O)N(Cc3ccc(-c4ccc(OC)c(OC)c4)cc3)C(C)C2=O)nn1 (stereo not drawn)	10µM*	16µM*	-22	nt	nt	nt
Cc1ccc(S(=O)(=O)N2[C@H](CC(=O)Oc3ccccc3)OC[C@@H]2C(C)C)cc1	13µM*	13µM*	15	nt	nt	nt
CCc1nc2ccc(C(=O)NCc3ccc(OC)cc3)cn2c1N(CC)CCOC	?	15µM*	-2	nt	nt	nt
Cc1ccc(-c2csc(NC(=O)CCNC(=O)c3ccccc3Cl)n2)cc1	?	?	-53*	?	4%	?
CSCCC(C)N1CCC(Oc2ccc(C(=O)NCc3ccccn3)cc2)CC1 (stereo not drawn)	-5%	-20%	6	nt	nt	nt
Cc1c(C(=O)NCc2cccc(C(F)(F)F)c2)sc(=O)n1Cc1cccc(F)c1	?	?	-62*	nt	nt	nt
CCN(CC)S(=O)(=O)c1cccc(NC(=O)CCSc2ccc(Cl)cc2)c1	21µM*	16µM*	2	?	24%	?
Cc1cc(-c2nnc(CCC(=O)N(C)C(C)c3cccs3)o2)no1 (stereo not drawn)	2%	-2%	-7	?	4%	-4%
Cc1ccc(C)c(OCc2cc(C(=O)N3CCc4sccc4C3)no2)c1	23µM*	16µM*	?	-2%	-4%	17%
CC1(C)[C@@H](O)CC[C@]2(C)C3C(O)C=C4[C@H]5C[C@@](C)(CO)CC[C@]5(C)CC[C@]4(C)[C@]3(C)CC[C@@H]12 (stereo partly drawn)	-17%	-22%	16	5%	-4%	13µM*
Cc1cc(C)cc(C(O)c2ncc(-c3ccccc3)[nH]2)c1 (stereo not drawn)	-17%	-27%	1	nt	nt	nt
CCOC(=O)/C=C/C(=O)Nc1ccc(S(=O)(=O)N(C)c2ccccc2)cc1	?	1.8µM*	-110*	?	22%	?
COc1ccc(N/N=C(\C#N)C(=N)N2CCCCC2)cc1	?	-13%	-24	-1%	-14%	1%
CCCCCc1c(-c2ccccc2)ncn1CCc1ccccc1OC	15µM*	23µM*	0	nt	nt	nt
CC1=C(C(=O)N(C)C)CC(CC(=O)NCCCCc2ccccc2)C(=O)N1Cc1ccc(C(C)(C)C)cc1 (stereo not drawn)	13µM*	16µM*	-22	nt	nt	nt
CC(C)c1ccc2oc(-c3cc(NC(=O)c4cccnc4)ccc3Cl)nc2c1	16µM*	?	nt	nt	nt	nt
CCSc1nnc(NC(=O)c2ccc(Br)s2)s1	?	-25%	-22	?	-4%	-8%
CC(C)CN1CCCC2(CCN(C(=O)c3cnccn3)CC2)C1	0%	1%	nt	nt	nt	nt
CCCC(=O)Nc1ccc(S(=O)(=O)N2CCCC2)cc1	0%	10%	7	-7%	0%	-2%
Fc1ccc2cnc(-c3ccccc3F)cc2c1	-10%	-11%	16	-2%	-14%	18µM*
Cc1nc(N2CCCC2)ncc1C(=O)NCc1ccc(Cl)cc1	?	-7%	nt	nt	nt	nt
Cc1nc(N2CCc3ccccc3C2)[nH]c(=O)c1Cc1ccccc1	-11%	-2%	-1	14%	3%	-4%
SMILES	TDP1 cell noCPT	DT40 TDP1 CPT	IL-1B inflam inh	Chronic BCR inh	SW480 rereplic	MCF10A rerep
O=C(Nc1cccc(C(F)(F)F)c1)c1cccnc1N1CCN(c2ccccc2)CC1	18µM*	?	-77*	?	0%	?
Cc1[nH]n(-c2ccccc2)c(=O)c1/C=N/NC(=O)c1cccc(F)c1	4.1µM*	5.2µM*	73	?	?	13%
CC1=C(C(=O)N2CCCCCC2)CC(CC(=O)NCCCCc2ccccc2)C(=O)N1Cc1ccccc1 (stereo not drawn)	21µM*	18µM*	-22	nt	nt	nt
O=C1NC(c2ccc(-c3ccccc3[N+](=O)[O-])o2)C(C(=O)c2ccc(F)cc2)C(O)(C(F)(F)F)N1 (stereo not drawn)	?	?	0	?	nt	-2%
COc1cc2c(cc1NC(=S)NC(=O)/C=C/c1ccco1)oc1ccccc12	?	16µM*	15	?	21%	?
Cc1ccc(NC(=O)N2CC=C(c3c[nH]c4ccccc34)CC2)cc1Cl	10µM*	18µM*	nt	-6%	nt	nt
COc1ccc(OC)c(NC(=O)Cn2cc(C(=O)c3ccco3)c3ccccc32)c1	16µM*	?	-21	?	-2%	4%
COc1ccc(NC(=O)Nc2cccc3c2O[C@H](CN(C)C(=O)Nc2ccccc2)[C@@H](C)CN([C@H](C)CO)C3=O)cc1	-11%	-4%	-5	?	4%	-14%
OCCN1CCN(c2ncnc3c2ncn3[C@H]2CN(Cc3cccs3)C[C@@H](CO)O2)CC1	-1%	?	35	nt	nt	nt
CCN(CC)CCCN(Cc1cc2cc3c(cc2[nH]c1=O)OCO3)C(=S)NC	-1%	20%	-2	-5%	0%	2%
COc1ccc(C(=O)NC(=O)COC(=O)C2CC2C)cc1 (stereo not drawn)	9%	-4%	23	1%	2%	-3%
CCOc1cc(N2CCOCC2)c(OCC)cc1NC(=O)COC(=O)c1ccc([N+](=O)[O-])o1	-27%	2%	6	-1%	0%	0%
Cc1nn(-c2ccc(Cl)cc2)c2[nH]c(=O)c(CNCc3ccc4c(c3)OCO4)cc12	18µM*	18µM*	-16	?	1%	1%
COc1ccc(-n2c(O)c(/C=N/Nc3nc(C)cc(C)n3)c3ccccc3c2=O)cc1OC	?	?	67	1%	4%	15%
CC1OCC23CC[C@@]4(C)CCC(C)(C)C[C@H]4[C@]2(C)CCC12C3CC[C@@]1(C)C2C(=O)CC(=O)[C@@H]1C (stereo partly drawn)	-4%[9.04 µM]	14%[9.04 µM]	nt	nt	nt	nt
Cc1[nH]n(-c2ccccc2)c(=O)c1C(C[N+](=O)[O-])c1ccc(F)cc1 (stereo not drawn)	12µM*	7.3µM*	-12	0%	-136%	?
C(=C\c1ccccc1)/C=N/Nc1nc(N2CCCCC2)nc(N2CCCCC2)n1	12µM*	12µM*	7	1%	-1%	2%
